Data from PubChem BioAssay (NCI).
This is part of a sample that, as a whole, favours compounds with a hit. Of some 83,000 tested, about 20% had one in any assay.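 48-hour exposure, single concentration, 96-well plates; percent growth endpoint where 0 means no net growth. Active: below 10.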 Values without a mark were called inactive. Activity calls are given as the source filed them.

Assays:
Experiment in all cases: NCI-60 one-dose screen, 48 h (100 = growth as untreated, 0 = no growth, -100 = all killed)
Settings in all cases: 10 µM unless noted
NCI-H23 lung = test system: NCI-H23 lung
NCI-H226 lung = test system: NCI-H226 lung
NCI-H322M lung = test system: NCI-H322M lung
HOP-62 NSCLC = test system: HOP-62 NSCLC
NCI-H460 lung = test system: NCI-H460 lung
HOP-92 NSCLC = test system: HOP-92 NSCLC
NCI-H522 lung = test system: NCI-H522 lung
A549/ATCC NSCLC = test system: A549/ATCC NSCLC
786-0 renal = test system: 786-0 renal
COLO 205 colon = test system: COLO 205 colon

SMILES	growth (NCI-H23 lung)	growth (NCI-H226 lung)	growth (NCI-H322M lung)	growth (HOP-62 NSCLC)	growth (NCI-H460 lung)	growth (HOP-92 NSCLC)	growth (NCI-H522 lung)	growth (A549/ATCC NSCLC)	growth (786-0 renal)	growth (COLO 205 colon)
O=C(CCCCCCNC(=O)C(O)(O)C(F)(F)F)Nc1ccc(Br)cc1	10.9%	37.2%	27.1%	-9.13% (active)	12.5%	-5.9% (active)	-36.6% (active)	7.9% (active)	25.4%	-60.8% (active)
CNC(=O)Nc1ccc(Nc2cc(-c3ccc(-n4cccn4)cc3)[nH]n2)c(C)c1	102%	104%	101%	106%	97.3%	173%	96.1%	102%	111%	124%
CN1CCN(CCCCCC(=O)Nc2nc(-c3cccc(NS(=O)(=O)c4cccc5c(N(C)C)cccc45)c3)cs2)CC1	65.2%	85.9%	96%	90.3%	79.3%	32.4%	91.8%	70.9%	79%	82.4%
Cc1ccc(OCc2occc2C(=O)N2CCOCC2)cc1	101%	96.9%	106%	-95.9% (active)	107%	103%	100%	109%	98.7%	117%
Cn1cc(C2=C(c3coc4cc(Br)ccc34)C(=O)NC2=O)c2ccccc21	86.8%	74.8%	82.2%	71%	98.6%	93.4%	72%	71.6%	83.7%	71.3%
O=C(/C=C/c1ccc(Cl)c(Cl)c1)Nc1ncc(Cc2ccc(Cl)c(Cl)c2)s1	70.4%	70.7%	58.5%	50.9%	28.3%	92.7%	40.4%	53.5%	78.8%	4.63% (active)
CCCc1[nH]c(-c2cc(N)ccc2Cl)c2c1C(=O)CCCC2	93.3%	98.1%	89.1%	94.5%	102%	81.6%	90.9%	91.9%	91%	121%
Cc1csc(/N=C(N)/N=C(\N)c2cccnc2)n1	78%	85.4%	87.2%	74.1%	62.3%	51.7%	54.4%	82%	90.6%	81.8%
Cc1nc(N)sc1-c1csc(Nc2ccc(C(F)(F)F)cc2)n1	34.4%	37.4%	61.4%	47.3%	25.1%	37.3%	-56.3% (active)	45.1%	38.6%	19.6%
Cc1ccc(NC2=C(Cl)C(=O)c3nc(C)ccc3C2=O)c(C)c1	-49.9% (active)	23.2%	36.7%	47.2%	46.2%	84.7%	-38.3% (active)	46.5%	23.7%	98%
CC(C)Sc1nc(-c2ccccc2)c(C#N)c(N2CCOCC2)n1	65%	55.1%	38.1%	63.7%	42.2%	73.2%	82.5%	37.2%	11.9%	74%
COC(=O)N1CCN(CCNCc2ccc(NC(=O)c3ccc(C)c(C#Cc4cnc5cccnn45)c3)cc2C(F)(F)F)CC1	36.2%	31.1%	75.3%	24.9%	22.2%	12.2%	30.2%	27.9%	38.2%	2.48% (active)
Cc1[nH]c(C(=O)Nc2ccc(S(=O)(=O)N3CCCCC3)cc2OCCOCCOCCOCCOCCOCCOCCOCCOCCOc2cc(S(=O)(=O)N3CCCCC3)ccc2NC(=O)c2[nH]c(C)c3c2CCCCC3=O)c2c1C(=O)CCCC2	20.8%	-2.37% (active)	34.1%	12.5%	35.6%	16.9%	0.322% (active)	24.1%	40.2%	-30.3% (active)
